From PubChem BioAssay (NCI) come the findings set out here.

About 83,000 compounds went through this panel and 20% of them were active in at least one assay; those are over-represented in the sample as a whole.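 Negative percent growth values reflect cell death: -40 means 40% of the cells present at the start died, and -100 means all died.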 Values without a mark were called inactive. Calls of active or inactive are those of the source. The calls were made as follows: active = growth percent below 10; inactive = the rest.

Test systems include NCI-H226 lung; NCI-H322M lung; HOP-62 NSCLC; NCI-H460 lung; HOP-92 NSCLC; NCI-H522 lung; A549/ATCC NSCLC; 786-0 renal; COLO 205 colon.
What all share (test): NCI-60 one-dose screen, 48 h (100 = growth as untreated, 0 = no growth, -100 = all killed)
Holding throughout (conditions): 10 µM unless noted

On to `O=C(Nc1nc2ccc(C(F)(F)F)cc2s1)c1cc(Cl)ccc1O`, for which the growth in the assay with NCI-H226 lung was 5.73% (active); with NCI-H322M lung, 10.6%; in the assay on HOP-62 NSCLC, 4.72% (active); in the assay with NCI-H460 lung it was 4.41% (active); with HOP-92 NSCLC, -12.3% (active); with NCI-H522 lung, -15.1% (active). Also, the values for the growth in the assay on A549/ATCC NSCLC, with 786-0 renal and with COLO 205 colon were 11.3%, 9.95% (active) and -57.3% (active), respectively.

As for `N#Cc1c(-c2ccc(F)cc2)nc(N/N=C/c2cccc(O)c2)nc1N1CCOCC1`, the growth with NCI-H226 lung is 100%; in the assay with NCI-H322M lung, 81.4%; in the assay with HOP-62 NSCLC, 92%; in the assay with NCI-H460 lung, 98.3%; with HOP-92 NSCLC, 64.4%; with NCI-H522 lung, 69.5%. Besides, the growth was 82.3% in the assay on A549/ATCC NSCLC, 65.1% with 786-0 renal and 73.4% with COLO 205 colon.

Take `Cc1cccc(C)c1Nc1nnc(-c2ccc(F)cc2)o1`: the growth in the assay with NCI-H226 lung is 96.1%; with NCI-H322M lung it was 93.4%; in the assay on HOP-62 NSCLC, 107%; with NCI-H460 lung, 104%; with HOP-92 NSCLC it was 95.5%; in the assay on NCI-H522 lung it was 112%. Besides, the growth is 104% with A549/ATCC NSCLC, 112% in the assay on 786-0 renal and 100% in the assay with COLO 205 colon.

With `O=C(Nc1ccc(S(=O)(=O)NC2CCCCCC2)cc1)C(c1ccccc1)S(=O)(=O)c1ccc(F)cc1` (stereo not given), the growth in the assay with NCI-H226 lung was -21.5% (active); with NCI-H322M lung it was 17.1%; with HOP-62 NSCLC, -17.4% (active); in the assay with NCI-H460 lung, 1.37% (active); with HOP-92 NSCLC, -12.2% (active); in the assay on A549/ATCC NSCLC, -12.4% (active). For the same compound, the growth is 20.4% with 786-0 renal and -18% (active) in the assay with COLO 205 colon.

With `COc1cc([C@H](C)c2ccc3ccccc3c2)cc(OC)c1OC`, the growth in the assay with NCI-H226 lung was 68.2%; in the assay on NCI-H322M lung, 55.9%; with HOP-62 NSCLC it was 36.7%; in the assay with NCI-H460 lung, 8.84% (active); in the assay on HOP-92 NSCLC, 66.3%; in the assay on NCI-H522 lung, 10.1%. The growth with A549/ATCC NSCLC is 24.6%; in the assay on 786-0 renal, 39.6%; with COLO 205 colon, -3.69% (active).

For `Clc1ccc2c(NCCCNC3CCCCC3)ccnc2c1`, the growth was 108% in the assay on NCI-H226 lung; 101% with NCI-H322M lung; 91.1% with HOP-62 NSCLC; 104% with NCI-H460 lung; 80.4% in the assay on HOP-92 NSCLC; 107% with NCI-H522 lung. In addition, the results for the growth with A549/ATCC NSCLC, in the assay on 786-0 renal and with COLO 205 colon were 120%, 68.5% and 93.5%, respectively.

`CCC[S@](=O)c1ccc2nc(NC(=O)OC)[nH]c2c1`: the growth with NCI-H226 lung is 89.9%; with NCI-H322M lung it was 98.6%; in the assay on HOP-62 NSCLC, 84.6%; in the assay on NCI-H460 lung, 99.8%; with HOP-92 NSCLC it was 96.5%; with NCI-H522 lung, 70.7%. In addition, the growth with A549/ATCC NSCLC was 75.6%; in the assay on 786-0 renal it was 94.2%; in the assay with COLO 205 colon, 100%.

On to `CCOC(=O)c1c(C)nc2c(c1N)/C(=C/c1ccc[nH]1)C(=O)N2Cc1ccc(C(F)(F)F)cc1`, for which the growth in the assay on NCI-H226 lung was 38.1%; in the assay on NCI-H322M lung, 74.4%; in the assay on HOP-62 NSCLC, 23.6%; in the assay with NCI-H460 lung, 16.8%; with HOP-92 NSCLC, 41.1%; in the assay on NCI-H522 lung, 43.3%. Further, the growth is 48.9% with A549/ATCC NSCLC, 22.9% in the assay with 786-0 renal and 75.6% in the assay with COLO 205 colon.

Take `COC(=O)/C=C/c1cc(OC(C)=O)c2c(c1)C(C(=O)OC)C(c1ccc(OC(C)=O)c(OC(C)=O)c1)O2` (stereo not given): the growth is 81.7% in the assay on NCI-H226 lung; 55.4% in the assay on NCI-H322M lung; 20% in the assay with HOP-62 NSCLC; 13.8% in the assay with NCI-H460 lung; 33.7% with HOP-92 NSCLC; -20.8% (active) in the assay on NCI-H522 lung. Further, the growth was 37.4% in the assay on A549/ATCC NSCLC, 19.8% with 786-0 renal and 38.9% with COLO 205 colon.
